These results are taken from PubChem BioAssay (NCI).

This is part of a sample that, as a whole, favours compounds with a hit. Of some 79,000 tested, about 15% had one in any assay. Unmarked numbers belong to inactive results. Activity calls are given as the source filed them. Cut-off read from the data, not from the text of the source: active = growth inhibition above about 70%; inactive = the rest.

A short description of test [1]: NCI Yeast Anticancer Drug Screen. Data for the rad50 strain (AID 155).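 Note: 0% = growth of vehicle-only cultures of the same strain.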 The settings on record: S. cerevisiae rad50 strain growth inhibition, stronger effect = higher value. The procedure, abridged: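 Growth of the mutant yeast was measured after compound exposure and referenced to vehicle-treated cultures.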
Test [2] can be described thus: NCI Yeast Anticancer Drug Screen. Data for the mec2-1 strain (AID 157). The settings on record: S. cerevisiae mec2-1 strain, stronger effect = higher value. Summed up:
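Vehicle-treated cultures served as reference for growth inhibition of compound-exposed mec2-1 yeast.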

Test [3] can be described thus: NCI Yeast Anticancer Drug Screen. Data for the sgs1 mgt1 strain (AID 161).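 Note: 0% = growth of cultures given vehicle only.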 The settings on record: S. cerevisiae sgs1 mgt1 strain, stronger effect = higher value. The procedure, abridged: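 Genetically altered yeast, compound exposure, growth inhibition relative to vehicle.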
Test [4] in a line: NCI Yeast Anticancer Drug Screen. Data for the cln2 rad14 strain (AID 165).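 Note: 0% = growth equal to vehicle treated cultures.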 The settings on record: S. cerevisiae cln2 rad14 strain, stronger effect = higher value. Summed up: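 Each compound was tested on cln2 rad14 yeast. Inhibition of growth was calculated against vehicle-exposed controls.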
Test [5] is described as follows: NCI Yeast Anticancer Drug Screen. Data for the bub3 strain (AID 167). The settings on record: S. cerevisiae bub3 mutant strain, stronger effect = higher value. The procedure, abridged:
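Whole-cell yeast assay. The mutant strain was incubated with compounds, and growth inhibition was determined by comparison with vehicle-treated cells.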

A short description of test [6]: NCI Yeast Anticancer Drug Screen. Data for the mlh1 rad18 strain (AID 175). The settings on record: S. cerevisiae mlh1 rad18 strain growth inhibition, stronger effect = higher value. Summed up: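 Vehicle-treated cultures served as the reference for growth inhibition in a yeast strain carrying DNA damage repair alterations exposed to each compound.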
Where [7] appears, read: at 5.0 µM (retest, dose inferred, filed as 0.5).
Where [8] appears, read: at 50.0 µM (retest, dose inferred, filed as 5.0).

Turning to `COc1c(Br)c(=O)n(C)c(=O)n1C`, the growth inhibition is -11% in test [1] (setting [7]); 99% (active) in test [1] (setting [8]); 89% (active) in test [1] (at 50.0 µM); -10% in test [2] (setting [7]); 99% (active) in test [2] (setting [8]); 87.8% (active) in test [2] (at 50.0 µM). The growth inhibition in test [3] (setting [7]) is -29%; in test [3] (setting [8]), 98% (active); in test [3] (at 50.0 µM), 91.2% (active); in test [4] (setting [7]), -4%; in test [4] (setting [8]) it was 99% (active); in test [4] (at 50.0 µM), 88.3% (active). Further, the growth inhibition in test [5] (setting [7]) was -26%; in test [5] (setting [8]), 99% (active); in test [5] (at 50.0 µM) it was 89.2% (active); in test [6] (setting [7]) it was -11%; in test [6] (setting [8]) it was 99% (active); in test [6] (at 50.0 µM), 89% (active).
As to `O=[N+]([O-])/C=C/C=C/c1ccco1`, the growth inhibition is -1% in test [1] (setting [7]); 98% (active) in test [1] (setting [8]); 99.6% (active) in test [1] (at 50.0 µM); 3% in test [2] (setting [7]); 99% (active) in test [2] (setting [8]); 64.2% in test [2] (at 50.0 µM). Besides, the growth inhibition in test [3] (setting [7]) is 6%; in test [3] (setting [8]), 94% (active); in test [3] (at 50.0 µM), 97.2% (active); in test [4] (setting [7]) it was 2%; in test [4] (setting [8]), 99% (active); in test [4] (at 50.0 µM) it was 99.1% (active). The growth inhibition is 7% in test [5] (setting [7]); 98% (active) in test [5] (setting [8]); 99.1% (active) in test [5] (at 50.0 µM); -5% in test [6] (setting [7]); 98% (active) in test [6] (setting [8]); 95.8% (active) in test [6] (at 50.0 µM).
As for `CN(C)C(=S)/N=c1\ssc(=S)n1Cc1ccco1`, the growth inhibition in test [1] (setting [7]) is 22%; in test [1] (setting [8]), -7%; in test [1] (at 50.0 µM), 1.55%; in test [2] (setting [7]) it was 0%; in test [2] (setting [8]) it was -8%; in test [2] (at 50.0 µM), -3.4%. The growth inhibition in test [3] (setting [7]) was -15%; in test [3] (setting [8]) it was -9%; in test [3] (at 50.0 µM) it was -15.8%; in test [4] (setting [7]), -7%; in test [4] (setting [8]), -11%; in test [4] (at 50.0 µM) it was 0.45%. Also, the growth inhibition was 2% in test [5] (setting [7]); -5% in test [5] (setting [8]); 47.3% in test [5] (at 50.0 µM); -2% in test [6] (setting [7]); -9% in test [6] (setting [8]); -4.25% in test [6] (at 50.0 µM).
Take `COC(=O)c1cccc2c1C(=O)c1ccccc1-2`: the growth inhibition in test [1] (setting [7]) is -7%; in test [1] (setting [8]) it was 37%; in test [1] (at 50.0 µM) it was 22.7%; in test [2] (setting [7]), -37%; in test [2] (setting [8]), -14%; in test [2] (at 50.0 µM) it was -9.6%. Further, the growth inhibition in test [3] (setting [7]) is -8%; in test [3] (setting [8]), -11%; in test [3] (at 50.0 µM) it was -5.9%; in test [4] (setting [7]) it was -3%; in test [4] (setting [8]) it was -19%; in test [4] (at 50.0 µM) it was 71.2% (active). Moreover, the growth inhibition in test [5] (setting [7]) was -23%; in test [5] (setting [8]) it was -54%; in test [5] (at 50.0 µM) it was -10.7%; in test [6] (setting [7]), -2%; in test [6] (setting [8]), -6%; in test [6] (at 50.0 µM), 1.55%.
With `Cc1ccc2cccc(N)c2c1`, the growth inhibition was 1% in test [1] (setting [7]); 2% in test [1] (setting [8]); -12.4% in test [1] (at 50.0 µM); 3% in test [2] (setting [7]); 9% in test [2] (setting [8]); -2.2% in test [2] (at 50.0 µM). The growth inhibition is 2% in test [3] (setting [7]); 4% in test [3] (setting [8]); -21.8% in test [3] (at 50.0 µM); 1% in test [4] (setting [7]); -9% in test [4] (setting [8]); 46.4% in test [4] (at 50.0 µM). Besides, the growth inhibition was 8% in test [5] (setting [7]); 12% in test [5] (setting [8]); -5.15% in test [5] (at 50.0 µM); 2% in test [6] (setting [7]); 8% in test [6] (setting [8]); 44.9% in test [6] (at 50.0 µM).
For the molecule `CCC(N)C(O)C(C)C` (stereo not given), the growth inhibition is -1% in test [1] (setting [7]); 10% in test [1] (setting [8]); 71.7% (active) in test [1] (at 50.0 µM); -1% in test [2] (setting [7]); 1% in test [2] (setting [8]); 2.6% in test [2] (at 50.0 µM). Further, the growth inhibition in test [3] (setting [7]) was -3%; in test [3] (setting [8]), 2%; in test [3] (at 50.0 µM), 14.3%; in test [4] (setting [7]), -2%; in test [4] (setting [8]) it was -2%; in test [4] (at 50.0 µM), -10.6%. Further, the growth inhibition in test [5] (setting [7]) is 3%; in test [5] (setting [8]), 17%; in test [5] (at 50.0 µM), 13.2%; in test [6] (setting [7]), -1%; in test [6] (setting [8]), 3%; in test [6] (at 50.0 µM) it was 10.6%.
Consider `COc1ccccc1/C=C1\C=Cc2ccccc21`, for which the growth inhibition in test [1] (setting [7]) was -3%; in test [1] (setting [8]) it was 6%; in test [1] (at 50.0 µM), 31.9%; in test [2] (setting [7]), 0%; in test [2] (setting [8]) it was -1%; in test [2] (at 50.0 µM), 49.5%. Moreover, the growth inhibition in test [3] (setting [7]) is -4%; in test [3] (setting [8]) it was 8%; in test [3] (at 50.0 µM), 44.2%; in test [4] (setting [7]), -1%; in test [4] (setting [8]), -14%; in test [4] (at 50.0 µM), 26.2%. Moreover, the growth inhibition in test [5] (setting [7]) is 3%; in test [5] (setting [8]), -1%; in test [5] (at 50.0 µM), 78% (active); in test [6] (setting [7]), -3%; in test [6] (setting [8]), 7%; in test [6] (at 50.0 µM) it was 70.4% (active).
For `COC(=O)/C(C#N)=C1\NC(=O)CC(c2ccccc2)C1C#N` (stereo not given), the growth inhibition in test [1] (setting [7]) was 12%; in test [1] (setting [8]), 20%; in test [1] (at 50.0 µM), -25.2%; in test [2] (setting [7]), 9%; in test [2] (setting [8]), 16%; in test [2] (at 50.0 µM), -27.1%. Also, the growth inhibition in test [3] (setting [7]) was 21%; in test [3] (setting [8]), 20%; in test [3] (at 50.0 µM) it was 9.25%; in test [4] (setting [7]) it was 5%; in test [4] (setting [8]) it was 19%; in test [4] (at 50.0 µM), -1.3%. Further, the growth inhibition in test [5] (setting [7]) is 10%; in test [5] (setting [8]), 13%; in test [5] (at 50.0 µM) it was -0.9%; in test [6] (setting [7]) it was 23%; in test [6] (setting [8]) it was 18%; in test [6] (at 50.0 µM), -16.7%.
Consider `CC(=O)OC/C=C/CCCOC(C)=O`, for which the growth inhibition in test [1] (setting [7]) was -15%; in test [1] (setting [8]), 4%; in test [1] (at 50.0 µM), 77.8% (active); in test [2] (setting [7]), -12%; in test [2] (setting [8]), -17%; in test [2] (at 50.0 µM), 64.3%. Besides, the growth inhibition in test [3] (setting [7]) is -7%; in test [3] (setting [8]), 5%; in test [3] (at 50.0 µM), 84% (active); in test [4] (setting [7]) it was 38%; in test [4] (setting [8]), 31%; in test [4] (at 50.0 µM) it was 77.9% (active). In addition, the growth inhibition is 17% in test [5] (setting [7]); 19% in test [5] (setting [8]); 80.3% (active) in test [5] (at 50.0 µM); 5% in test [6] (setting [7]); -5% in test [6] (setting [8]); 62.6% in test [6] (at 50.0 µM).
Turning to `Cc1ccccc1NCc1ccccc1Cl`, the growth inhibition in test [1] (setting [7]) is -141%; in test [1] (setting [8]), 98% (active); in test [1] (at 50.0 µM), 99% (active); in test [2] (setting [7]), -55%; in test [2] (setting [8]) it was 99% (active); in test [2] (at 50.0 µM), 99.5% (active). Besides, the growth inhibition was -66% in test [3] (setting [7]); 99% (active) in test [3] (setting [8]); 98.5% (active) in test [3] (at 50.0 µM); -83% in test [4] (setting [7]); 99% (active) in test [4] (setting [8]); 99% (active) in test [4] (at 50.0 µM). Moreover, the growth inhibition was -65% in test [5] (setting [7]); 99% (active) in test [5] (setting [8]); 99.5% (active) in test [5] (at 50.0 µM); -105% in test [6] (setting [7]); 98% (active) in test [6] (setting [8]); 96.7% (active) in test [6] (at 50.0 µM).
